Source: PubChem BioAssay (EPA / NIEHS)
Several values for one entry are separate records, joined by “and”; a condition that tells them apart may be missing. Equal values may be shown once. Activity calls are given as the source filed them. The calls were made as follows: active = hit-call score of the fitted dose curve at least 0.9, where 1 is the maximum; inactive = score below 0.9.

Tests used:
[1] = read-out: Interleukin-1 alpha (IL1a), IL1A (gene 3552); experiment: BSK_KF3CT_IL1a: BioMAP Diversity Plus: KF3CT Assay for Interleukin-1 alpha (IL1a) Biomarker Activity (AID 2283070); conditions: primary human keratinocytes with fibroblasts; actives raise or lower the signal
Outline: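 Human keratinocyte plus foreskin fibroblast primary co-culture, sampled 24 h after chemical dosing. IL-1a measured by ELISA; responses fitted bidirectionally against DMSO baseline (negative control), so gain or loss of signal both count.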

[2] = read-out: TIMP metallopeptidase inhibitor 2 (TIMP2), TIMP2 (gene 7077); experiment: BSK_KF3CT_TIMP2: BioMAP Diversity Plus: KF3CT Assay for TIMP metallopeptidase inhibitor 2 (TIMP2) Biomarker Activity (AID 2283071); conditions: primary human keratinocytes with fibroblasts; actives raise or lower the signal
Outline: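 Keratinocyte–fibroblast co-culture, 24 h exposure; TIMP-2 ELISA, DMSO-normalised bidirectional fit. Parallel SRB (0.1%, TCA-fixed, 560 nm) total-protein staining gauges cytotoxicity.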

[3] = read-out: Transforming growth factor beta 1 (TGFb1), TGFB1 (gene 7040); experiment: BSK_KF3CT_TGFb1: BioMAP Diversity Plus: KF3CT Assay for Transforming growth factor beta 1 (TGFb1) Biomarker Activity (AID 2283072); conditions: primary human keratinocytes with fibroblasts; actives raise or lower the signal
Outline: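 Signal changes in either direction, relative to DMSO, define activity here. TGF-b1 is read by ELISA from a human keratinocyte-fibroblast co-culture 24 h post-dose.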

[4] = read-out: C-C motif chemokine 2 (Homo sapiens) (UniProt P13500); experiment: BSK_KF3CT_MCP1: BioMAP Diversity Plus: KF3CT Assay for Monocyte Chemoattractant Protein 1 (MCP1/CCL2) Biomarker Activity (AID 2283073); conditions: primary human keratinocytes with fibroblasts; actives raise or lower the signal
Outline: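 Human keratinocyte–foreskin fibroblast co-culture; MCP-1 measured by ELISA 24 h after dosing. Bidirectional fit vs DMSO; cytotoxicity tracked by SRB total protein in parallel cultures.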

[5] = read-out: Matrix Metallopeptidase 9 (MMP9), MMP9 (gene 4318); experiment: BSK_KF3CT_MMP9: BioMAP Diversity Plus: KF3CT Assay for Matrix Metallopeptidase 9 (MMP9) Biomarker Activity (AID 2283074); conditions: primary human keratinocytes with fibroblasts; actives raise or lower the signal;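 as to AC50: MMP9 protein level quantified by ELISA in the co-culture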
Outline: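 Keratinocyte plus foreskin fibroblast human primary skin co-culture was dosed with chemical and MMP-9 was quantified by ELISA 24 h later. Bidirectional curve fitting used DMSO as negative control and activity baseline.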

[6] = read-out: urokinase plasminogen activator (uPA), PLAU (gene 5328); experiment: BSK_KF3CT_uPA: BioMAP Diversity Plus: KF3CT Assay for urokinase plasminogen activator (uPA) Biomarker Activity (AID 2283075); conditions: primary human keratinocytes with fibroblasts; actives raise or lower the signal
Outline: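 Human keratinocyte plus foreskin fibroblast primary co-culture exposed to chemical for 24 h. uPA levels were quantified by ELISA, and activity was fitted bidirectionally against a DMSO negative-control baseline.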

[7] = read-out: E-selectin (Homo sapiens) (UniProt P16581); experiment: BSK_LPS_Eselectin: BioMAP Diversity Plus: LPS Assay for Eselectin Biomarker Activity (AID 2283077); conditions: primary human HUVEC with PBMC; actives raise or lower the signal
Outline: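 Human umbilical vein endothelial cells co-cultured with PBMC under LPS stimulation; cell-surface E-selectin measured by ELISA 24 h after dosing. Change in either direction versus DMSO, with SRB total-protein staining in parallel cultures for cytotoxicity.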

[8] = read-out: Interleukin-8 (IL8), CXCL8 (gene 3576); experiment: BSK_LPS_IL8: BioMAP Diversity Plus: LPS Assay for Interleukin-8 (IL8) Biomarker Activity (AID 2283078); conditions: primary human HUVEC with PBMC; actives raise or lower the signal
Outline: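 Human umbilical vein endothelial cells co-cultured with PBMC, LPS-stimulated, exposed to compound for 24 h. IL-8 quantified by ELISA; fitted in both directions against DMSO, with SRB total-protein staining of parallel cultures for cytotoxicity.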

[9] = BSK_LPS_SRB: Viability Assessment in the BioMAP Diversity Plus: LPS Assay (AID 2283079); conditions: primary human HUVEC with PBMC;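 also: total protein by sulforhodamine B absorbance as a cytotoxicity measure; measured one day after compound addition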
Outline: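 Co-culture of human umbilical vein endothelial cells and PBMC, read 24 h after dosing. Total protein by 0.1% SRB staining after 10% TCA fixation, absorbance at 560 nm; bidirectional fit against DMSO.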

[10] = read-out: Interleukin-1 alpha (IL1a), IL1A (gene 3552); experiment: BSK_LPS_IL1a: BioMAP Diversity Plus: LPS Assay for Interleukin-1 alpha (IL1a) Biomarker Activity (AID 2283080); conditions: primary human HUVEC with PBMC; actives raise or lower the signal
Outline: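 Human umbilical vein endothelial cells co-cultured with PBMC and stimulated with LPS; IL-1a measured by ELISA 24 h after dosing. Bidirectional fitting against DMSO; cytotoxicity checked by SRB staining in parallel cultures.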

[11] = read-out: Monocyte Chemoattractant Protein-1 (MCP1), CCL2 (gene 6347); experiment: BSK_LPS_MCP1: BioMAP Diversity Plus: LPS Assay for Monocyte Chemoattractant Protein-1 (MCP1) Biomarker Activity (AID 2283081); conditions: primary human HUVEC with PBMC; actives raise or lower the signal;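 as to AC50: secreted MCP-1 protein quantified by ELISA in culture supernatant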
Outline: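 Human umbilical vein endothelial cells co-cultured with PBMC, LPS-stimulated; secreted MCP-1 measured by ELISA 24 h after compound addition. Bidirectional curve fitting against DMSO baseline; SRB total-protein staining in parallel cultures for cytotoxicity.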

[12] = BSK_LPS_PGE2: BioMAP Diversity Plus: LPS Assay for Prostaglandin E2 (PGE2) Biomarker Activity (AID 2283082); conditions: primary human HUVEC with PBMC; actives raise or lower the signal;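 as to AC50: secreted prostaglandin E2 measured by ELISA in LPS-stimulated co-culture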
Outline: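 Endpoint derived from bidirectional curve fitting versus DMSO of ELISA-measured PGE2 in LPS-stimulated human primary vascular co-culture (HUVEC with PBMC) harvested at 24 h.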

[13] = read-out: Macrophage colony-stimulating factor (MCSF), CSF1 (gene 1435); experiment: BSK_LPS_MCSF: BioMAP Diversity Plus: LPS Assay for Macrophage colony-stimulating factor (MCSF) Biomarker Activity (AID 2283083); conditions: primary human HUVEC with PBMC; actives raise or lower the signal
Outline: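 HUVEC–PBMC co-culture, M-CSF measured by ELISA 24 h after chemical dosing. Fitted in both directions relative to DMSO as negative control; overt cytotoxicity assessed by SRB total-protein staining in parallel cultures.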

[14] = read-out: Tissue Factor, F3 (gene 2152); experiment: BSK_LPS_TissueFactor: BioMAP Diversity Plus: LPS Assay for Tissue Factor Biomarker Activity (AID 2283084); conditions: primary human HUVEC with PBMC; actives raise or lower the signal
Outline: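 Human umbilical vein endothelial cells co-cultured with PBMC were dosed with compound. Cell-surface CD142 was measured by ELISA 24 h later. Activity was fitted bidirectionally against DMSO, with SRB total-protein staining in parallel cultures for cytotoxicity.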

[15] = read-out: Tumor necrosis factor (Homo sapiens) (UniProt P01375); experiment: BSK_LPS_TNFa: BioMAP Diversity Plus: LPS Assay for Tumour Necrosis Factor alpha (TNFa) Biomarker Activity (AID 2283085); conditions: primary human HUVEC with PBMC; actives raise or lower the signal;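 as to AC50: TNFa protein level quantified by ELISA in the co-culture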
Outline: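 Primary human vascular co-culture of HUVEC and PBMC; TNFa ELISA 24 h after treatment, analysed as increase or decrease relative to DMSO control.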

[16] = read-out: Vascular cell adhesion molecule 1 (VCAM1), VCAM1 (gene 7412); experiment: BSK_LPS_VCAM1: BioMAP Diversity Plus: LPS Assay for Vascular cell adhesion molecule 1 (VCAM1) Biomarker Activity (AID 2283086); conditions: primary human HUVEC with PBMC; actives raise or lower the signal
Outline: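 Primary human vascular co-culture (umbilical vein endothelium plus PBMC) stimulated with LPS received chemical; 24 h later VCAM-1 was read by ELISA. Overt cytotoxicity was assessed by sulforhodamine B staining of parallel cultures at the same time point.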

[17] = read-out: CD38, CD38 (gene 952); experiment: BSK_SAg_CD38: BioMAP Diversity Plus: SAg Assay for CD38 Biomarker Activity (AID 2283087); conditions: primary human HUVEC with PBMC; actives raise or lower the signal
Outline: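 Fluorescence ELISA of cell-surface CD38 served as the read-out, with either increase or decrease fitted against DMSO controls. Cells were a human umbilical vein endothelium plus PBMC co-culture under SEB/TSST-1 stimulation, measured 24 h after dosing.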

[18] = read-out: CD40, CD40 (gene 958); experiment: BSK_SAg_CD40: BioMAP Diversity Plus: SAg Assay for CD40 Biomarker Activity (AID 2283088); conditions: primary human HUVEC with PBMC; actives raise or lower the signal
Outline: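 HUVEC plus PBMC co-culture, superantigen-activated, with CD40 read by ELISA 24 h after dosing. Curves fitted in both directions against DMSO. Overt cytotoxicity checked by parallel SRB total-protein staining.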

[19] = read-out: CD69, CD69 (gene 969); experiment: BSK_SAg_CD69: BioMAP Diversity Plus: SAg Assay for CD69 Biomarker Activity (AID 2283089); conditions: primary human HUVEC with PBMC; actives raise or lower the signal;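 as to AC50: cell surface CD69 protein quantified by ELISA with fluorescence detection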
Outline: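 Primary human vascular co-culture (umbilical vein endothelium with peripheral blood mononuclear cells) exposed to test chemical for 24 h. CD69 levels quantified by fluorescence ELISA; DMSO served as negative control for bidirectional fitting.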

[20] = read-out: CD40, CD40 (gene 958); experiment: BSK_LPS_CD40: BioMAP Diversity Plus: LPS Assay for CD40 Biomarker Activity (AID 2283076); conditions: primary human HUVEC with PBMC; actives raise or lower the signal
Outline: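 HUVEC plus PBMC co-culture stimulated with LPS; CD40 quantified by ELISA 24 h after compound dosing. Fitting was bidirectional relative to DMSO. SRB staining of parallel cultures flagged overt cytotoxicity.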

Measured: AC50

Chain of E-selectin (Homo sapiens) (P16581 whole entry, looked up): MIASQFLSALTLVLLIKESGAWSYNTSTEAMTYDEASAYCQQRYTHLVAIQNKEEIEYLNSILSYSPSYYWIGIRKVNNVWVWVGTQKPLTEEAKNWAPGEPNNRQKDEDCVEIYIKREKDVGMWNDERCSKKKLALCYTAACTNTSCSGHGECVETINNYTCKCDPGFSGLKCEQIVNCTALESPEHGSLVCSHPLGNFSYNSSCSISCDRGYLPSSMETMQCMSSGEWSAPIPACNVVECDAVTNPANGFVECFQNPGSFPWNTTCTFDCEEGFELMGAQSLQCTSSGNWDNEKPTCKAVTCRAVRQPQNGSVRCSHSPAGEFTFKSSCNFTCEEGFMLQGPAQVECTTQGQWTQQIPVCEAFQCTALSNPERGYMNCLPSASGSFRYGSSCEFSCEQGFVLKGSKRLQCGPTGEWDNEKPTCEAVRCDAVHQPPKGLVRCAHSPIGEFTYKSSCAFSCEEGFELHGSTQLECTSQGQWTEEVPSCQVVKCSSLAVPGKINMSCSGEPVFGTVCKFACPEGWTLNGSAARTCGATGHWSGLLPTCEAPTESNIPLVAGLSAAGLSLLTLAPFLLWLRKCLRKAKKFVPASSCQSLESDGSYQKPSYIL
Chain of Tumor necrosis factor (Homo sapiens) (P01375 whole entry, looked up): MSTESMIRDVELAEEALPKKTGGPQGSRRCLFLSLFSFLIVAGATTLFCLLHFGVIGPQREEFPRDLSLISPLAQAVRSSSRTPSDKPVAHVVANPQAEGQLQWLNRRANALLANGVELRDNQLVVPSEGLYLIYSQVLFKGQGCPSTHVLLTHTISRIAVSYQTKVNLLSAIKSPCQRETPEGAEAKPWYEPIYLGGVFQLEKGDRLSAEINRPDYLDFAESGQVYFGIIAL

N#CSCSc1nc2ccccc2s1
active: [1] 7.76 µM and 11.4 µM | [2] 4.19 µM and 10.2 µM | [3] 10.2 µM and 11.5 µM | [4] 2.31 µM and 11.1 µM | [5] 10.6 µM and 10.3 µM | [6] 6.91 µM and 11.5 µM | [7] 3.96 µM and 8.13 µM | [8] 5.09 µM and 9.38 µM | [9] 8.07 µM and 9.64 µM | [10] 1.51 µM and 4.83 µM | [11] 6.17 µM and 6.23 µM | [12] 1.9 µM and 2.28 µM | [13] 2.25 µM and 6.78 µM | [14] 2.42 µM and 5.42 µM | [15] 992 nM and 2.17 µM | [16] 4.53 µM and 9.69 µM | [17] 5.37 µM and 5.56 µM | [18] 5.42 µM and 6.26 µM | [19] 3.12 µM and 6.36 µM

C=CCOC(Cn1ccnc1)c1ccc(Cl)cc1Cl (stereo unspecified)
active: [12] 270 nM
inactive: [1] | [2] | [3] | [4] | [5] | [6] | [7] | [8] | [9] | [10] | [11] | [13] | [14] | [15] | [16] | [17] | [18] | [19]

CCOC(=O)C(C)Oc1ccc(Oc2cnc3cc(Cl)ccc3n2)cc1 (stereo unspecified)
inactive: [1] | [2] | [3] | [4] | [5] | [6] | [20] | [7] | [8] | [9] | [10] | [11] | [13] | [14] | [15] | [16] | [17] | [18] | [19]
active: [12] 13100 nM

COC(=O)c1ccc(CNS(C)(=O)=O)cc1S(=O)(=O)NC(=O)Nc1nc(OC)cc(OC)n1
inactive: [1] | [2] | [3] | [4] | [5] | [6] | [7] | [8] | [9] | [10] | [11] | [12] | [13] | [14] | [15] | [16] | [17] | [18] | [19]

CCC(O)=C1C(=O)CC(C(=O)O)CC1=O (stereo unspecified)
inactive: [1] | [2] | [3] | [4] | [5] | [6] | [20] | [7] | [8] | [9] | [10] | [11] | [12] | [13] | [14] | [15] | [16] | [17] | [18] | [19]

CCCOC(=O)NCCCN(C)C
inactive: [1] | [2] | [3] | [4] | [5] | [6] | [7] | [8] | [9] | [10] | [11] | [12] | [13] | [14] | [15] | [16] | [17] | [18] | [19]
